# Screening results deposited in PubChem BioAssay by several laboratories.
# CF NFkB inh: inhibitors of PAF-induced NF-kB signaling, primary screen, cell-based, GFP fluorescence, uHTS; 0.86% of 360,000 active; KKLEB NF-kB-GFP reporter, GFP fluorescence overnight; inhibition, % at 5 µM; AID 588850, 2011;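 active = at least 50% inhibition at 5 µM, scaled per plate between neutral and stimulator controls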;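 also: PAF is a Pseudomonas aeruginosa culture filtrate used as stimulus; plate controls were PAF-stimulated DMSO wells for no effect and unstimulated DMSO wells for full effect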
# CHOP inh: inhibitors of CHOP promoter induction, primary screen, cell-based, unfolded protein response, luciferase reporter. CHO-K1 CHOP-promoter luciferase, tunicamycin-induced, 15-18 h. inhibition, % at 10 µM. 3.8% of 220,000 active;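 active = compounds that reduced the stress-induced luciferase reporter signal by more than about 70% of percent inhibition, limit read from the data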;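 also: 0% = tunicamycin plus vehicle and 100% = wells without tunicamycin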
# MITF TRPM1 inh: inhibitors of MITF-dependent TRPM1 promoter reporter, primary screen, cell-based, SK-MEL-5, single point, luciferase | inhibition, % at 12.5 µM | AID 488899, 2010 | SK-MEL-5 TRPM1 promoter luciferase, 24 h | 0.83% of 330,000 active;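 active = mean inhibition across replicates of 60% or more, whatever share of single replicates reaches that level; inconclusive = some that reach 60%, reason not given; inactive = mean inhibition across replicates below 60%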
# HIF-2a inh: HIF-2a reporter inhibitors, primary screen, luminescence, 786-0 RCC cells. 786-0 RCC cells HIF-2a reporter, luciferase luminescence, overnight. inhibition, % at 18.8 µM. 0.72% of 360,000 active. AID 624352, 2012;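 active = inhibition of the luminescence signal of 40% or more relative to plate controls, in a single-dose primary screen at 18.75 µM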
# Peg3 prom inh: Peg3 promoter-driven luciferase inhibitors, primary screen, cell-based, HeLa, luciferase luminescence. HeLa PEG-Prom luciferase reporter, overnight. inhibition, % at 20 µM. 1.7% of 360,000 active;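 active = inhibition of at least 50% at 20 µM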
# KKLEB cytotox: cytotoxicity in KKLEB CF airway cells, primary screen, cytotoxicity control for CF NF-kB inhibitor project, cell-based, uHTS, fluorescence assay plates; AID 602141, 2011; 0.36% of 360,000 active; activity change (cytotoxicity), % at 5 µM; KKLEB CF airway cells viability, ATPlite luminescence, overnight; active compounds read low; cells stimulated with P. aeruginosa culture filtrate;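 active = corrected activity change at or below -50% at 5 µM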
# CHOP inh conf: retest of CHOP induction inhibitors, confirmation, cell-based. 45% of 2,100 active. CHO-CHOP promoter luciferase reporter, tunicamycin-induced, luminescence. shares compounds with CHOP inh. inhibition, % at 10 µM;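 active = mean of three repeat readings of reporter signal inhibition above a set limit, cut at about 70% in these data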;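 also: 0% = tunicamycin plus vehicle and 100% = wells lacking tunicamycin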
# Numbers without * were called inactive; ? = inconclusive; · = not tested or not shown. Compounds with a hit are over-represented: about 4.3% of the library has one in this group of screens.
SMILES,CF NFkB inh,CHOP inh,MITF TRPM1 inh,HIF-2a inh,Peg3 prom inh,KKLEB cytotox,CHOP inh conf
O=S1(=O)N[C@@H](Cc2ccccc2)COc2cc(N3CCC[C@@H]3CO)ccc21,·,·,·,-1,·,·,·
C[C@@]12CCC=C[C@H]1[C@H](c1ccc3ccccc3c1)N(Cc1ccccc1)C2=O,45,51,-7,26,26,-25,·
Cc1ccc(C2=CC(c3ccc(N(C)C)cc3)n3nnnc3N2)cc1 (stereo not given),20,100*,-7,-86,-200,-11,52
O=C(NCC1OCCc2ccccc21)c1ccc(NC(=O)c2ccc(Cl)cc2)cc1 (stereo not given),-10,103*,69*,7,33,0,57
CC(C)COc1ccc(/C(=N/O)c2ccccc2)cc1,21,107*,-35,-172,-127,4,92*
CCN(CC)C(=S)Sc1c(-c2ccccc2)c2cc(Cl)ccc2[nH]c1=O,-3,97*,-2,19,43,-1,48
COc1ccc(Cl)cc1NC(=O)c1[nH]c(C)c(C(C)=O)c1C,-27,·,8,25,15,6,·
O=C(Cc1c(F)cccc1Cl)N1CCN(S(=O)(=O)c2cccc(F)c2)CC1,21,·,0,17,1,0,·
Clc1ccc(CN2CCN(c3ncccn3)CC2)c(Cl)c1,11,·,-1,-16,-14,15,·
C=C(C)C1Cc2c(C)nn(-c3cccc4ccccc34)c2C1 (stereo not given),-3,101*,9,15,7,-3,31
CO[C@H]1CN(C)C(=O)c2ccc(NS(=O)(=O)c3ccccc3F)cc2OC[C@H](C)NC[C@@H]1C,·,·,·,9,·,·,·
O=C(Nc1ccccn1)c1cc(-c2cccnc2)nc2ccc(Br)cc12,-15,103*,?,1,56*,7,-15
Cc1ccc(-c2n[nH]c(=S)n2/N=C/c2c(C)nn(-c3ccccc3)c2C)cc1,-15,109*,3,13,31,-8,37
O=c1c2ccccc2nc2c3ccccc3c(NCCN3CCOCC3)nn12,·,11,·,·,·,·,·
OC1CCC2CN3CCc4c([nH]c5ccccc45)C3CC2C1 (stereo not given),-1,·,·,-60,-94,-2,·
Cc1nn(-c2ccccc2)c(Cl)c1C(=O)NCC(=O)O,-2,6,8,10,-7,2,·
Cn1c(=O)cc(SCC(=O)NCCC2=CCCCC2)c2ccc(Cl)cc21,-18,97*,-1,10,4,-8,90*
N#CCC(=O)Nc1ccc(C(=O)N2CCN(S(=O)(=O)c3ccc4ccccc4c3)CC2)cc1,9,·,-2,3,-113,1,·
O=C(Nc1ccc(-c2nc3ccccc3o2)cc1)C1CCCO1 (stereo not given),-12,0,-38,-181,-142,-9,·
Oc1ccc(Cl)cc1-c1cc(-c2cccc(Br)c2)n[nH]1,9,101*,-12,-102,-21,10,-48
Cc1noc(C)c1C(=O)Nc1nccs1,-10,·,-1,10,-1,2,·
Cn1c(=O)c2ncn(CC(=O)Nc3nc(-c4ccc(Cl)cc4)cs3)c2n(C)c1=O,-11,100*,-7,3,-37,-18,61
Cc1ccc(C(C)C)c(OCC(=O)NN=C(CCl)CCl)c1,·,106*,·,·,·,·,8
CC(C)(C)c1ccc(O)c(N=Cc2cc(Br)ccc2O)c1,4,98*,25,52*,47,-28,112*
O=C(N=Nc1c(O)n(Cc2ccccc2)c2ccccc12)c1cc2ccccc2cc1O,40,106*,-85,-156,27,-47,95*
SMILES,CF NFkB inh,CHOP inh,MITF TRPM1 inh,HIF-2a inh,Peg3 prom inh,KKLEB cytotox,CHOP inh conf
CCOC(=O)c1ccc(N=c2ssnc2Cl)cc1,-10,98*,-2,-21,-17,8,56
O=C(NCC1CCCN(Cc2cccc(F)c2)C1)c1cccc2ccccc12 (stereo not given),22,·,2,15,4,-1,·
O=C(Nc1cc(S(=O)(=O)N2CCOCC2)ccc1N1CCCC1)c1ccc2c(c1)S(=O)(=O)c1ccccc1C2=O,-1,-21,16,20,10,-3,·
O=[N+]([O-])c1ccc2c(c1)C(N1CCN(CCO)CC1)Cc1ccc(F)cc1S2 (stereo not given),2,·,·,-25,34,-14,·
O=C1NC(=O)C(CC(=O)N(Cc2ccco2)C2(C(=O)NC3CCCC3)CCCCC2)N1 (stereo not given),-4,27,0,10,-2,14,·
Cc1ccc(C(C)C)c(OCC(=O)N/N=C/C2CCCCC2)c1,-5,101*,-6,10,1,-4,70*
CSc1ccc(/C=C(/NC(=O)c2ccco2)C(=O)N2CCCCC2)cc1,-10,·,1,9,16,5,·
OC[C@@H]1CN(Cc2cccs2)C[C@H](n2cnc3c(NC4CCC4)ncnc32)O1,-14,·,·,0,4,4,·
COc1ccc(S(=O)(=O)Nc2c(NC3CCCCC3)c3ccccc3oc2=O)cc1OC,1,·,-4,14,9,-4,·
CCOc1ccc(Cn2c3ccc(OC)cc3c3nc4ccccc4nc32)cc1,21,106*,-5,18,43,-29,-5
CCCCCCCCCCCCCCCCn1cc[n+](C)c1,84*,81*,70*,82*,108*,-94*,115*
NC(=S)n1[nH]c(-c2ccc([N+](=O)[O-])cc2)c(N=Nc2ccc(Cl)cc2)c1=O,-18,107*,54,-44,21,-24,114*
COc1cc(OC)c2c(-c3ccccc3)cc(=O)oc2c1C(CCN1CCCC(C)C1)c1ccc2c(c1)OCO2 (stereo not given),8,-62,6,13,35,-4,·
CCOC(=O)c1cnc(-n2nc(C)cc2C)nc1NCCc1ccccc1,-22,101*,-3,-44,6,-25,-8
Nc1cc(N)c(OCC(F)(F)F)cc1OCC(F)(F)F,3,102*,65*,11,-2,-4,0
COc1ccc(NC(=O)CS(=O)(=O)Cc2nc(-c3ccc(C)cc3)oc2C)cc1,9,·,10,8,3,-9,·
Cc1ccccc1C(=O)NNC(=S)NC(=O)c1ccc(Cl)cc1Cl,12,96*,8,13,9,-3,12
